Measured values: ChEMBL document CHEMBL2218924, “A broad activity screen in support of a chemogenomic map for kinase signalling research and drug discovery” (Biochem J, 2013)

Columns and labels:
[1] = target: Tyrosine-protein kinase SYK (Homo sapiens) (UniProt P43405); conditions: at 10 µM
[2] = target: T1, Mitogen-activated protein kinase kinase kinase 7 (Homo sapiens) (UniProt O43318); conditions: at 1 µM
T1 sequence (whole entry): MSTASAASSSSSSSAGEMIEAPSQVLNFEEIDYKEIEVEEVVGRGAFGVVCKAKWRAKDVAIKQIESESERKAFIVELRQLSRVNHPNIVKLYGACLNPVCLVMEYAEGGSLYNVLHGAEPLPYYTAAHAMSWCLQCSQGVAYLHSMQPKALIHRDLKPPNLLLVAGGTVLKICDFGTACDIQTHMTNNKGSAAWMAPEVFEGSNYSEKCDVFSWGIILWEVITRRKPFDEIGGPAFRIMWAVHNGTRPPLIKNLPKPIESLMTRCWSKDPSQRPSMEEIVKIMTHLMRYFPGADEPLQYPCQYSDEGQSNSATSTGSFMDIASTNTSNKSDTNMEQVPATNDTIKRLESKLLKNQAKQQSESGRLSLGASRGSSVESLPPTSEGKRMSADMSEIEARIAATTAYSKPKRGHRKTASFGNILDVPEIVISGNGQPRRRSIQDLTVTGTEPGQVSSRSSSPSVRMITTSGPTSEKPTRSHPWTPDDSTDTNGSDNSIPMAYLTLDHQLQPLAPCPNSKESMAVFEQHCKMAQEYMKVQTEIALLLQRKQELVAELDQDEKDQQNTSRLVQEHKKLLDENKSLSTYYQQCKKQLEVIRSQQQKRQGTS

[3] = target: T2, Serine/threonine-protein kinase TAO1 (Homo sapiens) (UniProt Q7L7X3); conditions: at 1 µM
T2 sequence (whole entry): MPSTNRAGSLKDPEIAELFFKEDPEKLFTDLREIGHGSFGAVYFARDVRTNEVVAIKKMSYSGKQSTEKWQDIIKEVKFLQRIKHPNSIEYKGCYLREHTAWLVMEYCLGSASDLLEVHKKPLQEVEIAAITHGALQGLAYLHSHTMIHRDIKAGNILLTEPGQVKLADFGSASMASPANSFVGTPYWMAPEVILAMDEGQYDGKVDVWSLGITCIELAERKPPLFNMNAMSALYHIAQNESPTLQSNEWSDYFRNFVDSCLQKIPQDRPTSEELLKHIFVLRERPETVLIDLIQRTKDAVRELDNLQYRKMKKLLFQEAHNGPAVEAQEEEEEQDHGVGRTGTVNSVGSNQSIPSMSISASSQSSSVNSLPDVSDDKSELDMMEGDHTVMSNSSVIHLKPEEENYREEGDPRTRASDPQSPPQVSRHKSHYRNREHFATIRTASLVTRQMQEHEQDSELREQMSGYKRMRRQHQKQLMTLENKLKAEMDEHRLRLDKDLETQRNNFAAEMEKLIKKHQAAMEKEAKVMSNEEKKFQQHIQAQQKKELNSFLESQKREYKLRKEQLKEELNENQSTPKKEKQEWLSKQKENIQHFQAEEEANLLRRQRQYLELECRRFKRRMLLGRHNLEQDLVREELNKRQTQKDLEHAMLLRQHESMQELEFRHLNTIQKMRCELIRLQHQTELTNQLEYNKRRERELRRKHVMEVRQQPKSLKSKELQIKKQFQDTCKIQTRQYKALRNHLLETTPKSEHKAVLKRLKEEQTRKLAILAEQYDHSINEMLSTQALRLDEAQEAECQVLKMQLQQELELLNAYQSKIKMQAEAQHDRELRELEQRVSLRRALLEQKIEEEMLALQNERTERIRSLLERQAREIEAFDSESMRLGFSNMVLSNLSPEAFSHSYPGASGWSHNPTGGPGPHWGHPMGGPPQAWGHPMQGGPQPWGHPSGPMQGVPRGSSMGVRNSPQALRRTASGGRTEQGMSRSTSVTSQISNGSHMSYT

[4] = target: T2, Serine/threonine-protein kinase TAO1 (Homo sapiens); conditions: at 10 µM
[5] = target: T3, Serine/threonine-protein kinase TAO2 (Homo sapiens) (UniProt Q9UL54); conditions: at 1 µM
T3 sequence (whole entry): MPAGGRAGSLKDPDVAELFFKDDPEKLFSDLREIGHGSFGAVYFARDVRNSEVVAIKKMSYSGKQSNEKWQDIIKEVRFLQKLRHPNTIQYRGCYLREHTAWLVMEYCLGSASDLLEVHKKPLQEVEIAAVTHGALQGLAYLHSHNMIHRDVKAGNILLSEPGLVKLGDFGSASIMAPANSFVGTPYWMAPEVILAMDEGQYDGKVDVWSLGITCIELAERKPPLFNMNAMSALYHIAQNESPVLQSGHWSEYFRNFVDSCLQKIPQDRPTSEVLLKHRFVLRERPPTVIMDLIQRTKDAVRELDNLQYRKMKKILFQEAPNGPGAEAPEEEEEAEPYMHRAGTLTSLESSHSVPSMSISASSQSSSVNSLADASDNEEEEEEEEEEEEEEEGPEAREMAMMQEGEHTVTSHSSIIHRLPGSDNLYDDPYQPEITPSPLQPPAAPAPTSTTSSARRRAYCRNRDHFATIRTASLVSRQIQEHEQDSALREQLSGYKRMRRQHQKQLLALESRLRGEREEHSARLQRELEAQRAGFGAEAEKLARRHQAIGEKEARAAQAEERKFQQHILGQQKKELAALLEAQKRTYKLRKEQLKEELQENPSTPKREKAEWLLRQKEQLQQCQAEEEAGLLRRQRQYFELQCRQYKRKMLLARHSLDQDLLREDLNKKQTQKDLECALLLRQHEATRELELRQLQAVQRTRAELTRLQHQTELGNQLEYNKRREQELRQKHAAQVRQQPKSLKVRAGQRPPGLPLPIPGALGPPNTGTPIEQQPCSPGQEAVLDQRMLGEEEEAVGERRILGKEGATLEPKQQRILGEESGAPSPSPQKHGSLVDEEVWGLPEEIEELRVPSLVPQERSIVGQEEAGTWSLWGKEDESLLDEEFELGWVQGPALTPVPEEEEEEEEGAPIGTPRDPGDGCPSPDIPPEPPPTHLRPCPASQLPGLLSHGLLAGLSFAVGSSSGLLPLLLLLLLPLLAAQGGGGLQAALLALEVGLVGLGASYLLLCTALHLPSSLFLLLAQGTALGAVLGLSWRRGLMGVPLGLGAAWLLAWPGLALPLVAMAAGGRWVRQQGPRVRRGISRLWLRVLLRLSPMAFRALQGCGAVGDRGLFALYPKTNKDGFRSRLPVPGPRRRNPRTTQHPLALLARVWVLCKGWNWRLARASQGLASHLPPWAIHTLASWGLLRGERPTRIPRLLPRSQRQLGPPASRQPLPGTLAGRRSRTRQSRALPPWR

[6] = target: T3, Serine/threonine-protein kinase TAO2 (Homo sapiens); conditions: at 10 µM
[7] = target: T4, Serine/threonine-protein kinase TAO3 (Homo sapiens) (UniProt Q9H2K8); conditions: at 1 µM
T4 sequence (whole entry): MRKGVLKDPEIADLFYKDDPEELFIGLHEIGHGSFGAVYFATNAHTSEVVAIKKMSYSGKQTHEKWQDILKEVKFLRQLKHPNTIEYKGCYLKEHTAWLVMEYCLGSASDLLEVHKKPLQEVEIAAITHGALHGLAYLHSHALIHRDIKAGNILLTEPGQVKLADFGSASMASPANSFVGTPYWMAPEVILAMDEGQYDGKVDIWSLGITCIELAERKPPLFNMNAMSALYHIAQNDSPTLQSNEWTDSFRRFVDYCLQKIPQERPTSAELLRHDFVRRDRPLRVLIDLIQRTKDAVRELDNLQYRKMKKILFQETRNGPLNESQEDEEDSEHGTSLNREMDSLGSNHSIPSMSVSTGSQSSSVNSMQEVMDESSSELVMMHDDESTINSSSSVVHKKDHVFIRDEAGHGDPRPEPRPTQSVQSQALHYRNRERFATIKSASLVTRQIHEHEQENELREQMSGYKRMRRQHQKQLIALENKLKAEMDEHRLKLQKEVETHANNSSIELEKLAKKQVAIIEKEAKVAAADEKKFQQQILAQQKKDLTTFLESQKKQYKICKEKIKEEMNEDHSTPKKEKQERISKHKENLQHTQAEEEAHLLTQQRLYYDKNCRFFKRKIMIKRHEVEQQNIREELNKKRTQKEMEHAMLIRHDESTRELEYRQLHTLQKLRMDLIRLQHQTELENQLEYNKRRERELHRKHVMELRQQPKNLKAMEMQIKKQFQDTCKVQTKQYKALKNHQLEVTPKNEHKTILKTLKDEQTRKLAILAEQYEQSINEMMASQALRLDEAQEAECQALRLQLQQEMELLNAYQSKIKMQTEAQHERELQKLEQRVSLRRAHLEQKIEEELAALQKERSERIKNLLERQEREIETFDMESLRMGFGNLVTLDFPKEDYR

[8] = target: T4, Serine/threonine-protein kinase TAO3 (Homo sapiens); conditions: at 10 µM
[9] = target: T5, Serine/threonine-protein kinase TBK1 (Homo sapiens) (UniProt Q9UHD2); conditions: at 1 µM
T5 sequence (whole entry): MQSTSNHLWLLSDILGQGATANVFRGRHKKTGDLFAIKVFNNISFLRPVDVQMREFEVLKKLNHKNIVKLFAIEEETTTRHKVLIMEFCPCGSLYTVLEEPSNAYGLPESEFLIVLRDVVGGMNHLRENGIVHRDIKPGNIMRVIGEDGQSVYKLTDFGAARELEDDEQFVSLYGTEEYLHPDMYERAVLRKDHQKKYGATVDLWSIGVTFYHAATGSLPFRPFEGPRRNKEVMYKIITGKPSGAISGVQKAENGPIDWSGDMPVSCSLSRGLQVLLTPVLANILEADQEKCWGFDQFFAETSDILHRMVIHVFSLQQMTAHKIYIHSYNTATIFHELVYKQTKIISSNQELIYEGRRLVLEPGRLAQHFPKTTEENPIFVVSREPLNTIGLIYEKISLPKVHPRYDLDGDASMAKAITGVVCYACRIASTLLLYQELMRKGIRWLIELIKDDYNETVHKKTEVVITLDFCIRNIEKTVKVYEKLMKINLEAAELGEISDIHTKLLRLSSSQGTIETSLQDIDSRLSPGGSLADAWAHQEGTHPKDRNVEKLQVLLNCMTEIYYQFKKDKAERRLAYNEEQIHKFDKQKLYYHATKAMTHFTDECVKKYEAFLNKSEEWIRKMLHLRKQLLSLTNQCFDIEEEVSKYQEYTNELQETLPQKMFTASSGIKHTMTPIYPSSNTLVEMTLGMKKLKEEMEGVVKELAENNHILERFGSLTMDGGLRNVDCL

[10] = target: T1, Mitogen-activated protein kinase kinase kinase 7 (Homo sapiens); conditions: at 10 µM

Row | SMILES | residual activity [1] | residual activity [2] | residual activity [3] | residual activity [4] | residual activity [5] | residual activity [6] | residual activity [7] | residual activity [8] | residual activity [9] | residual activity [10]
1 | O=C1NC(=O)c2cc(Nc3ccc(F)cc3)c(Nc3ccc(F)cc3)cc21 | 78% | 83% | 83% | 39% | 63% | 21% | 79% | 37% | 69% | 
2 | O=C(O)c1ccc2c3c1cccc3c(=O)n1c3ccccc3nc21 | 105% | 89% | 90% | 56% | 110% | 91% | 91% | 65% | 19% | 41%
3 | N#CC(C#N)=C(N)/C(C#N)=C/c1ccc(O)cc1 | 74% |  |  | 81% |  | 87% | 99% | 85% | 82% | 89%
4 | COc1cc2ncc(-c3ccccc3)nc2cc1OC | 100% | 98% |  | 91% |  |  |  |  | 91% | 82%
5 | CN(C)CCCn1cc(C2=C(c3c[nH]c4ccccc34)C(=O)NC2=O)c2ccccc21 | 57% | 103% |  | 53% | 101% | 49% | 88% | 27% | 80% | 64%
6 | c1ccc(-c2n[nH]cc2-c2ccnc3ccccc23)nc1 |  | 91% | 107% | 95% | 103% | 86% | 91% | 84% | 71% | 71%
7 | O=C1Nc2ccccc2/C1=C1/Nc2ccccc2/C1=N\OCCC(O)CO (stereo unspecified) | 42% | 36% |  | 45% |  | 70% |  | 71% | 9% | 38%
8 | CCC(=O)Nc1ccc2ncnc(Nc3cccc(Br)c3)c2c1 | 84% | 92% | 96% | 86% | 98% | 91% | 96% | 95% | 69% | 90%
